TDP1 cell noCPT: qHTS for Inhibitors of human tyrosyl-DNA phosphodiesterase 1 (TDP1): qHTS in cells in absence of CPT. 420,000 tested, 15% active. DT40 Tdp1-/- hTDP1 cells, no CPT, ATP luminescence, 48 h. Potency, µM (top dose mostly 46.2 µM), inactives show at the highest dose activity change, negative = growth inhibition, usual class: inhibitors; further: potency means the concentration at half of the fitted maximal effect; nearly all actives have a fitted effect of over 55% in size
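Stably hTDP1-transfected Tdp1-null chicken DT40 cells were treated with library compounds minus camptothecin and grown for at least 48 hr at 37 °C, after which cellular ATP was quantified by luminescence.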
TDP1 cell CPT: qHTS for Inhibitors of human tyrosyl-DNA phosphodiesterase 1 (TDP1): qHTS in cells in presence of CPT; 420,000 tested, 12% active; chicken DT40 Tdp1-/-;hTDP1 cells + 20 nM CPT, ATP luminescence, 48 h; Potency, µM (titrated, usually from 46.2 µM), without a hit: at the top dose activity change, negative = growth inhibition, most hits filed as inhibitors; further: potency means the concentration at half of the fitted maximal effect; nearly all actives have a fitted effect of over 55% in size
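Cell growth measured by CellTiter-Glo luminescence after a minimum 48 h, 37 C compound exposure with 20 nM CPT in Tdp1-knockout DT40 cells stably expressing hTDP1, seeded 400/well; qHTS titration format.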
HT1080NT lethal: qHTS for induction of synthetic lethality in tumor cells producing 2HG: qHTS for the HT-1080-NT fibrosarcoma cell line | HT-1080-NT fibrosarcoma viability, CellTiter-Glo ATP luminescence, 48 h | 360,000 tested, 1.6% active | AID 686970, 2013 | Potency, µM (highest dose often 46.1 µM), without a hit: at the top dose activity, negative = less viability, hits mostly cytotoxic;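 further: NT is the 2HG producing partner of a matched IDH1 knockdown line; potency means the concentration at half of the fitted maximal effect; 0% = DMSO-treated cells and -100% = media-only wells without cells; nearly all actives have a fitted effect of over 55% in size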
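HT-1080-NT; 750 cells/well; 5% FBS RPMI; 48 h compound, 37 degrees C; CellTiter-Glo luminescence; curve fitting and curve-class assignment.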
IL-1B inflam inh: qHTS for Inhibitors of Inflammasome Signaling: IL-1-beta AlphaLISA Primary Screen | activity change, % at 57.5 µM | THP-1 LPS/ATP IL-1B secretion, AlphaLISA, 16 h; active compounds read low | 360,000 tested, 4.7% active; in the data active means activity change below about -50%; inconclusive means mostly about -30% to -49%
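THP-1 cells pretreated 1 hr with compounds (up to 57.5 uM final), then stimulated with LPS (250 ng/mL final) plus ATP (1.25 mM final); secreted IL-1B measured by AlphaLISA after 16 hr, decreased signal indicating inhibition.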
HT1080 IDH1KD tx: qHTS for induction of synthetic lethality in tumor cells producing 2HG: qHTS for the HT-1080-IDH1KD cell line. HT-1080 IDH1 knockdown viability, ATP luminescence, 48 h. Potency, µM (series often up to 46.1 µM), for inactives: at the top dose activity, negative = toxicity, usual class: cytotoxic. 360,000 tested, 2% active. AID 686971, 2013;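 further: potency means the concentration at half of the fitted maximal effect; 0% = DMSO wells and -100% = cell-free medium wells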
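CellTiter-Glo luminescence after 48 h compound exposure at 37 degrees C of IDH1-knockdown HT-1080 cells in 5% FBS RPMI. %Activity scaled between DMSO wells and cell-free media wells, with curves fitted and assigned curve classes.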
* marks the source's active call; other numbers are inactive results; ? = inconclusive; nt = no result given. A selection: hits, their analogues and other compounds. The true share with any hit is near 19%. Unless noted, the call rests on the fitted dose curve; in most records, active means well fitted curve in the direction sought with a large enough effect; inconclusive means small, poorly fitted or top-dose-only effect, or another doubt; inactive means no such curve, though single readings can be large; an effect the other way counts as inactive or inconclusive. Unless noted, on the % scale 0 is the no-effect control and ±100 the full control effect.

SMILES	TDP1 cell noCPT	TDP1 cell CPT	HT1080NT lethal	IL-1B inflam inh	HT1080 IDH1KD tx
Cc1ccc(-c2nn(-c3ccccc3)cc2CO)cc1	3.8%	12.6%	-8.3%	-22.9	-13.9%
NC1=NC(=O)/C(=C/c2cccs2)S1	-21.5%	-10.6%	4.2%	-0.5	-5.4%
O=C(CSc1ccc(-c2cccs2)nn1)c1cccs1	?	?	1.1%	-9.4	-13.0%
CC(=O)Nc1sc(C)c(C)c1C(=O)OCC(=O)Nc1ccccc1C(F)(F)F	?	8.2%	3.3%	0.9	0.8%
S=C(NCc1ccco1)Nc1cc(Cl)c(Cl)cc1Cl	?	?	?	-51.8*	?
CN(Cc1ccccc1)C(=S)Nc1ccc2nc3n(c(=O)c2c1)CCCCC3	?	-5.1%	2.9%	12.7	-2.4%
O=C(CNS(=O)(=O)c1ccc(Br)s1)N1CCN(c2ccc(F)cc2)CC1	23.1µM*	?	-2.0%	-1.2	-1.2%
OCC(O)C(O)C(O)c1cnn(-c2ccccc2)n1 (stereo unspecified)	17.5%	0.3%	1.8%	18.9	0.4%
O=C(NCc1ccccn1)c1ccccc1OCc1ccccc1Cl	?	?	-2.3%	12.8	0.9%
CCOC(=O)C1(C)CCCCN1C(=O)c1ccnc(Cl)c1 (stereo unspecified)	-10.9%	-10.3%	20.9%	0.0	10.9%
CC(C)(C)c1ccc(NC(=O)c2ccccc2)c([N+](=O)[O-])c1	?	-22.8%	19.0%	-29.2	-1.1%
C=CCSc1nc2c(C(=O)OCC)nnn2c2ccccc12	9.2µM*	?	-8.1%	2.4	-12.5%
COc1cccc(-c2oc3ccccc3c(=O)c2O)c1	26.6µM*	26.6µM*	nt	nt	nt
CC(=O)N1c2ccccc2C(=O)C1N(C)c1ccc(C)cc1 (stereo unspecified)	?	1.5%	-13.6%	-11.1	-13.1%
O=C(O)/C=C/c1ccc(O)cc1	23.5%	1.2%	-7.4%	-1.0	-3.5%
Fc1ccc(C(c2nnnn2C2CCCC2)N2CCc3ccccc32)cc1 (stereo unspecified)	23.1µM*	?	-1.3%	-5.6	-5.0%
CCCCN(CC)CCCNC(=O)c1sc2nc(C)cc(C)c2c1-n1cccc1	18.4µM*	?	nt	nt	nt
CC(=O)Cc1nsc(NC(=O)c2cccs2)n1	23.1µM*	?	-0.5%	7.7	-1.2%
Nc1ncnc(N2CCOCC2)n1	3.0%	0.7%	12.9%	1.4	28.2%
O=C(Nc1cccnc1)C1CCCN(c2ncnc3c2nc2n3CCCCC2)C1 (stereo unspecified)	?	-29.7%	-2.7%	26.1	-8.6%
COc1ccc(NC(=O)c2ccc([N+](=O)[O-])cc2[N+](=O)[O-])c(OC)c1	-19.8%	-21.8%	1.9%	28.8	5.1%
CC(C)(C)C1CCC(=O)N(CCC#N)CC1 (stereo unspecified)	3.7%	-9.8%	12.5%	-3.9	9.3%
Cc1cccn2c(=O)c(/C=C(\C#N)C(=O)NCc3ccco3)c(N3CCCC(C)C3)nc12 (stereo unspecified)	?	?	21.7%	-53.5*	13.6%
COc1cc(OC)cc(C2=Cc3ccccc3C(CC(=O)c3ccco3)N2c2ccc(-c3cccnc3)cc2)c1 (stereo unspecified)	18.4µM*	?	-21.5%	8.6	0.7%
O=C(CSc1cccc[n+]1[O-])Nc1cc2c(cc1Cl)C(=O)c1ccccc1C2=O	?	20.6µM*	-2.9%	-6.0	-2.1%
Cc1cccn2c(=O)c(/C=C(\C#N)C(=O)NCc3ccco3)c(N3CCCCCC3)nc12	?	?	-19.1%	-29.3	-20.8%

Bioassay records: PubChem, National Center for Advancing Translational Sciences (NCATS)
